# Unmarked numbers belong to inactive results. Records with an inconclusive call do not appear. Where a call stands in place of a potency, no number is given. The source made the active and inactive calls. Unless noted, calls come from the whole dose curve.
# How the values were obtained:
# [1] = Nuclear factor erythroid 2-related factor 2/antioxidant responsive element (Nrf2/ARE) small molecule agonists: luciferase reporter gene qHTS assay in human keratinocytes (AID 1919969); note: nearly all actives have a fitted effect of over 35% in size; note: potency is the fitted concentration of half-maximal effect
# [2] = target: Gonadotropin-releasing hormone receptor (Homo sapiens) (UniProt P30968); experiment: Human gonadotropin-releasing hormone receptor (GnRHR) small molecule agonists, calcium flux assay in GnRHR-HEK293 cells (AID 1920063); note: nearly all actives have a fitted effect of over 35% in size
# In short: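 Calcium flux, agonist mode, human GnRHR stably integrated in HEK293; dye 1 h at 37 C before compound; Ex/Em=480/540 kinetic read, 3 min; 15 concentrations, triplicate.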
# [3] = target: KiSS-1 receptor (Homo sapiens) (UniProt Q969F8); experiment: Human kisspeptin (KISS1R) small molecule agonists, calcium flux assay in KISS1R-HEK293 cells (AID 1920064; active = well fitted activation curve with a large enough effect in the repeat runs)
# In short: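 Triplicate 15-concentration series were applied to dye-loaded human KISS1R HEK293 cells, and agonist-evoked calcium fluorescence was captured for 3 min.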
# [4] = G protein-coupled receptor (GPCR) small molecule agonists, calcium flux assay: HEK293 wild type cell line counter screen (AID 1920065)
# In short: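 Non-specific calcium responders were flagged by adding DMSO-dissolved compounds to dye-loaded cells and reading 480/540 nm fluorescence each second for 3 min; ATP served as positive control.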
# [5] = p53 small molecule agonists, cell-based qHTS assay with rat liver microsomes (AID 1963578)
# In short: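 Read-out is beta-lactamase reporter fluorescence (LiveBLAzer, 2 h, room temperature, dark) in p53RE-bla cells treated 16 h at 37 C with compound, rat liver microsomes and NADPH, both 0.5 mg/mL final.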
# [6] = target: 5-hydroxytryptamine receptor 2A (Homo sapiens) (UniProt P28223); experiment: 5-hydroxytryptamine receptor 2A (HTR2A) small molecule antagonists, cell-based qHTS assay (AID 1963586); note: nearly all actives have a fitted effect of over 45% in size
# In short: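 CHO cells stably expressing human HTR2A were plated for 18 h at 37 C, then loaded with calcium dye for 1 h. Compounds were preincubated 5 min at room temperature before DOI (4 nM solution) was added. Kinetic fluorescence was read for 3 min.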
# [7] = target: 5-hydroxytryptamine receptor 2A (Homo sapiens) (UniProt P28223); experiment: 5-hydroxytryptamine receptor 2A (HTR2A) small molecule agonists, cell-based qHTS assay (AID 1963587); note: nearly all actives have a fitted effect of over 30% in size
# In short: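 CHO cells stably expressing human HTR2A, plated 18 h, loaded with calcium dye 1 h at 37 C. Agonist mode: compounds added and intracellular calcium fluorescence recorded kinetically for 2 min at 1 sec intervals.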
# [8] = target: Muscarinic acetylcholine receptor M1 (Homo sapiens) (UniProt P11229); experiment: Cholinergic receptor muscarinic 1 (CHRM1) small molecule antagonists, cell-based qHTS assay (AID 1963588); note: nearly all actives have a fitted effect of over 40% in size
# In short: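 Compounds were tested at 15 concentrations in three independent runs. Dye-loaded CHRM1-CHO cells were exposed 5 min at room temperature before stimulation by acetylcholine added at 50nM. Intracellular calcium was read kinetically on FDSS for 3 min.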
# [9] = target: Muscarinic acetylcholine receptor M1 (Homo sapiens) (UniProt P11229); experiment: Cholinergic receptor muscarinic 1 (CHRM1) small molecule agonists, cell-based qHTS assay (AID 1963589); note: nearly all actives have a fitted effect of over 35% in size
# In short: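 qHTS, 15-point titration, 3 independent runs: compounds pin-transferred onto dye-loaded CHRM1-CHO cells (human M1), calcium fluorescence followed every second to detect agonism.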
# [10] = target: Beta-2 adrenergic receptor (Homo sapiens) (UniProt P07550); experiment: Adrenergic beta2 receptor (ADRB2) small molecule antagonists, cell-based qHTS assay (AID 1963592); note: nearly all actives have a fitted effect of over 50% in size; note: potency is the fitted concentration of half-maximal effect; for activity change, negative = inhibition: series mostly up to about 92 µM
# In short: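 Assay format: CHO-ADRB2 cells, 18-20hr seeding at 37C/5% CO2, then compound plus 1nM isoproterenol agonist mix for 0.5hr RT. Homogeneous time-resolved fluorescence cAMP detection after 1hr, expressed as 665/615 nm ratio.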
# [11] = target: Beta-2 adrenergic receptor (Homo sapiens) (UniProt P07550); experiment: Adrenergic beta2 receptor (ADRB2) small molecule agonists, cell-based qHTS assay (AID 1963593);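 note: CHO cells stably overexpressing human ADRB2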
# In short: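 CHO cells stably over-expressing ADRB2 were plated overnight at 37C, then dosed with compounds plus a stimulation mix containing 100uM IBMX and 25uM Ro-20-1724 for 0.5hr at room temperature. cAMP was measured by HTRF competition, 1hr.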
# [12] = target: D(2) dopamine receptor (Homo sapiens) (UniProt P14416); experiment: Dopamine D2 receptor (DRD2) small molecule antagonists, cell-based qHTS assay (AID 1963595; active = well fitted inhibition curve with a large enough effect in the signal ratio in the repeat runs, with a control signal flat; the % refers to the signal ratio; note: potency is the fitted concentration of half-maximal effect)
# In short: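 Stable D2 receptor HEK293 line, 24 h after seeding. Compound preincubated 10 min, then quinpirole (12 nM) with forskolin analogue NKH477 (200 nM), 30 min, room temperature. Detection by time-resolved FRET of cAMP.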
# [13] = p53 small molecule agonists, cell-based qHTS assay with human liver microsomes: qHTS cell viability counter screen (AID 1963579); note: nearly all actives have a fitted effect of over 45% in size; note: potency is the fitted concentration of half-maximal effect
# In short: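 Cells carrying the p53 response-element beta-lactamase reporter are treated for 16 h at 37 C with test compounds in the presence of human liver microsomes and NADPH (both 0.5 mg/mL final); ATP-based CellTiter-Glo luminescence then reports viability.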
# [14] = p53 small molecule agonists, cell-based qHTS assay: qHTS cell viability counter screen (AID 1963581); note: nearly all actives have a fitted effect of over 45% in size
# In short: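 Multiplexed with the reporter read, a CellTiter-Glo step (30 min, room temperature) gauges ATP-based viability of HCT-116 p53RE-bla cells after 16 h compound incubation at 37 C.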
# [15] = cAMP Responsive Elements (CRE) small molecule agonists, cell-based qHTS assay (AID 1963590)
# In short: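 Quantitative HTS for CRE agonists: HEK 293T CRE-bla cells, overnight plating, 3 h compound incubation at 37 C/5% CO2, then 2 h room-temperature LiveBLAzer B/G FRET substrate loading.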
# [16] = target: D(2) dopamine receptor (Homo sapiens) (UniProt P14416); experiment: Dopamine D2 receptor (DRD2) small molecule agonists, cell-based qHTS assay (AID 1963594); note: nearly all actives have a fitted effect of over 35% in size
# In short: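 HEK293 cells stably expressing human DRD2, pre-treated with PDE inhibitor Ro20-1724 (0.1 mM final) and compound 10 min at room temperature, then stimulated with NKH477 (200nM […]) for 30 min. cAMP read by HTRF (665/620 nm).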
# [17] = p53 small molecule agonists, cell-based qHTS assay with rat liver microsomes: qHTS cell viability counter screen (AID 1963580); note: nearly all actives have a fitted effect of over 45% in size
# In short: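 After the beta-lactamase ratio was read, CellTiter-Glo was added to the same wells and luminescence measured at 30 min; cells had been treated 16 h at 37 C with compounds, rat liver microsomes and NADPH (0.5 mg/mL final each).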
# [18] = p53 small molecule agonists, cell-based qHTS assay (AID 1963582; active = well fitted activation curve with a large enough effect in the signal ratio in the repeat runs, not every such curve was filed as active; the % refers to the signal ratio)
# In short: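 Beta-lactamase reporter cells (p53RE-bla) treated with compounds for 16 h at 37 C; FRET substrate, 2 h, room temperature; fluorescence intensity.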
# [19] = cAMP Responsive Elements (CRE) small molecule antagonists, cell-based qHTS assay (AID 1963591; active = well fitted inhibition curve with a large enough effect in the signal ratio in the repeat runs, not every such curve was filed as active; the % refers to the signal ratio)
# In short: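 Fluorescence intensity from cleaved LiveBLAzer B/G substrate (2 h, room temperature) quantified CRE-bla activity in HEK 293T cells exposed 3 h to compound with 0.25 uM final NKH477.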
# Beta-2 adrenergic receptor (Homo sapiens), sequence (P07550 whole entry, looked up): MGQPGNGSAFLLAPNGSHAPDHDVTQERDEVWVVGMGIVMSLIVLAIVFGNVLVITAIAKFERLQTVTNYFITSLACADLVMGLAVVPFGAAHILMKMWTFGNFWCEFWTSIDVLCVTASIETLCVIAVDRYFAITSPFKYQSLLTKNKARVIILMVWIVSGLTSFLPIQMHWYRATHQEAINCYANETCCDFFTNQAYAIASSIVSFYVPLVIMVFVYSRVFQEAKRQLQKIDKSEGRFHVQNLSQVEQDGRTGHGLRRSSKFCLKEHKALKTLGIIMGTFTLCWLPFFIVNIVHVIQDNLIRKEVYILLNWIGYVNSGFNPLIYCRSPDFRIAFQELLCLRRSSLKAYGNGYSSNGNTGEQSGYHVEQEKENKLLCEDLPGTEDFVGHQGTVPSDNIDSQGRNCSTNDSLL
# Gonadotropin-releasing hormone receptor (Homo sapiens), sequence (P30968 whole entry, looked up): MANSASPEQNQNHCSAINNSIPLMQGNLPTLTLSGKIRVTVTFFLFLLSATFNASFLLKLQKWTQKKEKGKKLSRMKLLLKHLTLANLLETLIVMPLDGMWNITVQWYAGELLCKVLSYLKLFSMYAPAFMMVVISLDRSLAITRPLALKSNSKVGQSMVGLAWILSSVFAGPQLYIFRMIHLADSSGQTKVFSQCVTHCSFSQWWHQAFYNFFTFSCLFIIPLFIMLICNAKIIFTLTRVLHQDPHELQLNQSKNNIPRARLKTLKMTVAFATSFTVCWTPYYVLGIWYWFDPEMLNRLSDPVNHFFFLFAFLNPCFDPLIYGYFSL
# D(2) dopamine receptor (Homo sapiens), sequence (P14416 whole entry, looked up): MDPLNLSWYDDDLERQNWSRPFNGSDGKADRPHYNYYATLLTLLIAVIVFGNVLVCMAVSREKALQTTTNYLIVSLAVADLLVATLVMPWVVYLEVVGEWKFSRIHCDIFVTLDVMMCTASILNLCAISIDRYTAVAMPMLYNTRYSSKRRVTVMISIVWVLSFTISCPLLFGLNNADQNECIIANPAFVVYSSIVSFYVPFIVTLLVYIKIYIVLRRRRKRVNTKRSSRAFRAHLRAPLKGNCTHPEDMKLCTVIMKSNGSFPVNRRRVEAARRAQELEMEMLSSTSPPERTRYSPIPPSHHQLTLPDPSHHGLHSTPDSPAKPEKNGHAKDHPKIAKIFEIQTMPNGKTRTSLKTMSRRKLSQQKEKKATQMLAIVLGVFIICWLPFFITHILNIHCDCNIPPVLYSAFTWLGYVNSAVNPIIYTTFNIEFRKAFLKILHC
# KiSS-1 receptor (Homo sapiens), sequence (Q969F8 whole entry, looked up): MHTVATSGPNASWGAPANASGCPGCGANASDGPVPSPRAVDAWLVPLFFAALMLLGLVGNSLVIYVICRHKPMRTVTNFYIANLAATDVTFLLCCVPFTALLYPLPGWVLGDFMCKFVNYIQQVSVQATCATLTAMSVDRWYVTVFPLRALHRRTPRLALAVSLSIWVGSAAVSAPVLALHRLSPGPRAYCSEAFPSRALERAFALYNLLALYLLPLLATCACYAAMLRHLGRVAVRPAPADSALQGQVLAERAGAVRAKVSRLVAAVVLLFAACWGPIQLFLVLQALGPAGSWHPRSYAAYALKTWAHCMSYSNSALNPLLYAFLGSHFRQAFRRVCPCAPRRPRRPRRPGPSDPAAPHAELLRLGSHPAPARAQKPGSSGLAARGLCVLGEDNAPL
# 5-hydroxytryptamine receptor 2A (Homo sapiens), sequence (P28223 whole entry, looked up): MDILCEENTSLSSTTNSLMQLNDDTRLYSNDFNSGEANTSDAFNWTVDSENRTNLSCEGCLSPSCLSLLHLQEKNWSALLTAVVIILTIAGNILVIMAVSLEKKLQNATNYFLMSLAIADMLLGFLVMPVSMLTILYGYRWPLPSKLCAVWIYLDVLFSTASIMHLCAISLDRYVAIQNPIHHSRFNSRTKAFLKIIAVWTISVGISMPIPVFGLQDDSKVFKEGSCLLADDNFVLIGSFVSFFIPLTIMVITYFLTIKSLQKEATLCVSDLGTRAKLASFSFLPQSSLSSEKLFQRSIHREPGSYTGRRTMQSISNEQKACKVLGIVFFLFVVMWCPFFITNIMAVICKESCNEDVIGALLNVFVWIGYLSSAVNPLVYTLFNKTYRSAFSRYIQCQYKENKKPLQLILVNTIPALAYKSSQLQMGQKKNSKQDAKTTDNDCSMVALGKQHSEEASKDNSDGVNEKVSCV
# Muscarinic acetylcholine receptor M1 (Homo sapiens), sequence (P11229 whole entry, looked up): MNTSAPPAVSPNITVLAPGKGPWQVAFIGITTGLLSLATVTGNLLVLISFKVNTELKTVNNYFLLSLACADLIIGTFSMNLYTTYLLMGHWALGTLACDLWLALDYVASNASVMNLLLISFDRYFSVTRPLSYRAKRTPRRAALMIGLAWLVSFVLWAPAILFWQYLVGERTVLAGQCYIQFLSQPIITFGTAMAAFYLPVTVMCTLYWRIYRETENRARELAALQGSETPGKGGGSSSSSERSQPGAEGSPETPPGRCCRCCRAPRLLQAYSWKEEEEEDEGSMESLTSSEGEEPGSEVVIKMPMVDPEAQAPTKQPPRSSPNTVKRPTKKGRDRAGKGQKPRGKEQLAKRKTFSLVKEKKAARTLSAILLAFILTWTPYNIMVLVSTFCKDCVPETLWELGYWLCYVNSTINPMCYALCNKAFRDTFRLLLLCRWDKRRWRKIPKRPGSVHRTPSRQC
compound,measurement,setting,value
CC1=C(/C=C/C(C)=C/C=C/C(C)=C/C=O)C(C)(C)CCC1,Potency,[1],27.1 µM (active)
same,Potency,[2],inactive
same,Potency,[3],inactive
same,Potency,[4],inactive
same,Potency,[5],inactive
same,Potency,[6],inactive
same,Potency,[7],inactive
same,Potency,[8],inactive
same,Potency,[9],inactive
same,Potency,[10],inactive
same,Potency,[11],inactive
same,Potency,[12],inactive
Cc1cccc(C(=O)O)c1O,Potency,[1],inactive
same,Potency,[2],inactive
same,Potency,[3],inactive
same,Potency,[4],inactive
same,Potency,[13],inactive
same,Potency,[14],inactive
same,Potency,[6],inactive
same,Potency,[7],inactive
same,Potency,[8],inactive
same,Potency,[9],inactive
same,Potency,[15],inactive
same,Potency,[10],inactive
same,Potency,[11],inactive
same,Potency,[16],inactive
same,Potency,[12],inactive
O=C1c2ccccc2Cc2ccccc21,Potency,[1],61.6 µM (active)
same,Potency,[2],inactive
same,Potency,[3],inactive
same,Potency,[4],inactive
same,Potency,[13],inactive
same,Potency,[17],inactive
same,Potency,[14],inactive
same,Potency,[18],inactive
same,Potency,[7],inactive
same,Potency,[9],inactive
same,Potency,[10],inactive
same,Potency,[16],inactive
same,Potency,[12],inactive
Brc1cc(-c2ccc(Br)c(Br)c2Br)cc(Br)c1Br,Potency,[1],inactive
same,Potency,[2],inactive
same,Potency,[3],inactive
same,Potency,[4],inactive
same,Potency,[13],inactive
same,Potency,[17],inactive
same,Potency,[14],inactive
same,Potency,[6],inactive
same,Potency,[7],inactive
same,Potency,[8],inactive
same,Potency,[9],inactive
same,Potency,[19],inactive
same,Potency,[11],inactive
same,Potency,[16],inactive
same,Potency,[12],inactive
O=C(O)/C=C(\CC(=O)O)C(=O)O,Potency,[1],inactive
same,Potency,[2],inactive
same,Potency,[3],inactive
same,Potency,[4],inactive
same,Potency,[13],inactive
same,Potency,[17],inactive
same,Potency,[14],inactive
same,Potency,[6],inactive
same,Potency,[7],inactive
same,Potency,[8],inactive
same,Potency,[9],inactive
same,Potency,[15],inactive
same,Potency,[19],inactive
same,Potency,[10],inactive
same,Potency,[16],inactive
same,Potency,[12],inactive
CN(C)c1ccc(O)c2c1C[C@H]1C[C@H]3[C@H](N(C)C)C(=O)C(C(N)=O)=C(O)[C@@]3(O)C(=O)C1=C2O,Potency,[1],inactive
same,Potency,[2],inactive
same,Potency,[3],inactive
same,Potency,[4],inactive
same,Potency,[13],inactive
same,Potency,[17],inactive
same,Potency,[14],inactive
same,Potency,[6],inactive
same,Potency,[7],inactive
same,Potency,[8],inactive
same,Potency,[9],inactive
same,Potency,[15],inactive
same,Potency,[19],inactive
same,Potency,[10],inactive
same,Potency,[16],inactive
same,Potency,[12],inactive
CCCCCCCCOC(=O)c1ccc(O)cc1,Potency,[1],inactive
same,Potency,[2],inactive
same,Potency,[3],inactive
same,Potency,[4],inactive
same,Potency,[13],45.8 µM (active)
same,Potency,[17],inactive
same,Potency,[6],inactive
same,Potency,[8],inactive
same,Potency,[9],inactive
same,Potency,[15],inactive
same,Potency,[10],inactive
same,Potency,[16],inactive
same,Potency,[12],inactive
CCOC(=O)[C@@](C)(N)Cc1ccc(O)c(O)c1,Potency,[1],inactive
same,Potency,[2],inactive
same,Potency,[3],inactive
same,Potency,[4],inactive
same,Potency,[13],inactive
same,Potency,[17],inactive
same,Potency,[14],inactive
same,Potency,[6],inactive
same,Potency,[7],inactive
same,Potency,[8],inactive
same,Potency,[15],inactive
same,Potency,[19],inactive
same,Potency,[10],inactive
same,Potency,[16],inactive
same,Potency,[12],inactive
C#Cc1cccc(Nc2ncnc3cc(OCCOC)c(OCCOC)cc23)c1,Potency,[1],inactive
same,Potency,[2],inactive
same,Potency,[3],inactive
same,Potency,[4],inactive
same,Potency,[13],inactive
same,Potency,[17],inactive
same,Potency,[14],inactive
same,Potency,[8],inactive
same,Potency,[9],inactive
same,Potency,[10],inactive
same,Potency,[11],inactive
same,Potency,[16],inactive
same,Potency,[12],inactive
C[C@]12CCC(=O)C=C1CC[C@H]1[C@@H]3CC[C@](O)(C(=O)CO)[C@@]3(C)C[C@H](O)[C@@]12F,Potency,[1],inactive
same,Potency,[2],inactive
same,Potency,[3],inactive
same,Potency,[4],inactive
same,Potency,[13],inactive
same,Potency,[17],inactive
same,Potency,[6],inactive
same,Potency,[7],inactive
same,Potency,[8],inactive
same,Potency,[9],inactive
same,Potency,[15],inactive
same,Potency,[19],inactive
same,Potency,[10],inactive
same,Potency,[12],inactive
CC(=O)SCC(CC(=O)c1ccc(C)cc1)C(=O)O (stereo not given),Potency,[1],inactive
same,Potency,[2],inactive
same,Potency,[3],inactive
same,Potency,[4],inactive
same,Potency,[13],inactive
same,Potency,[17],inactive
same,Potency,[14],inactive
same,Potency,[6],inactive
same,Potency,[7],inactive
same,Potency,[8],inactive
same,Potency,[9],inactive
same,Potency,[19],inactive
same,Potency,[10],inactive
same,Potency,[11],inactive
same,Potency,[12],inactive
CCOc1ccccc1OCCN[C@H](C)Cc1ccc(OC)c(S(N)(=O)=O)c1,Potency,[1],inactive
same,Potency,[2],inactive
same,Potency,[3],inactive
same,Potency,[4],inactive
same,Potency,[13],inactive
same,Potency,[17],inactive
same,Potency,[14],inactive
same,Potency,[6],inactive
same,Potency,[7],inactive
same,Potency,[8],inactive
same,Potency,[9],inactive
same,Potency,[19],inactive
same,Potency,[10],8.41 µM (active)
same,Potency,[12],1.19 µM (active)
O=C(O)CN(CCOCCOCCN(CC(=O)O)CC(=O)O)CC(=O)O,"activity, positive = activation",[1],-0.157% [at 0.349 µM]
same,activity change,[2],"0.537% [at 0.217 µM, hits give high values]"
same,activation,[3],-1.47% [at 0.29 µM]
same,activation,[4],-0.598% [at 0.217 µM]
same,"activity change, negative = cytotoxicity",[13],0.622% [at 0.249 µM]
same,"activity change, negative = cytotoxicity",[17],-3.51% [at 0.249 µM]
same,"activity change, negative = cytotoxicity",[14],-15.2% [at 0.249 µM]
same,activation,[7],-0.693% [at 0.292 µM]
same,"activity, negative = inhibition",[8],-20.9% [at 0.232 µM]
same,activation,[9],-0.0666% [at 0.29 µM]
same,activation,[15],-1.26% [at 0.349 µM]
same,"activity change, negative = inhibition",[19],0.383% [at 0.349 µM]
same,activation,[11],0.525% [at 0.349 µM]
same,"activity change, negative = inhibition",[12],-1.35% [at 0.348 µM]
O=C(Oc1ccccc1)c1cccc(C(=O)Oc2ccccc2)c1,Potency,[1],1.15 µM (active)
same,Potency,[2],inactive
same,Potency,[3],inactive
same,Potency,[4],inactive
same,Potency,[13],inactive
same,Potency,[17],inactive
same,Potency,[7],inactive
same,Potency,[8],inactive
same,Potency,[9],inactive
same,Potency,[16],inactive
